“And” between values parts separate entries of the source, which are not always exact repeats. Equal entries are not always repeated. This is part of a sample that, as a whole, favours compounds with a hit. Of some 83,000 tested, about 20% had one in any assay.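 Single-dose data. Exposure time 48 hours. Values below 10 considered active.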 The source made the active and inactive calls.
tested on: MDA-MB-468 breast; test: NCI-60 one-dose screen, 48 h (100 = growth as untreated, 0 = no growth, -100 = all killed); conditions: 10 µM unless noted

| Compound | growth |
| --- | --- |
| Cc1oc2ccc(O)c(CN3CCCCCC3)c2c1C(=O)Nc1ccc(C(F)(F)F)cc1 | 5.74% (active) |
| Cc1ccc(C(=O)N/N=C/c2ccc3c(c2)OCO3)cc1 | 101% (inactive) |
| COc1ccc2c(c1)OC1=C(C(=O)OC1)C2c1cc(OC)c2c(c1)OCO2 (stereo not given) | -7.16% (active) |
| COc1ccc(-c2nc3ccc(-c4nnc(SCC(=O)Nc5ccc(C(=O)/C=C/c6ccc(Cl)cc6)cc5)o4)cc3[nH]2)cc1 | 98.1% (inactive) |
| CC1SC(c2ccc(Cl)cc2)N(CCc2cccs2)C1=O (stereo not given) | -38.4% (active) |
| CCN(CC)CCn1c(=N)n(CC(O)c2ccc(Cl)c(Cl)c2)c2ccccc21 (stereo not given) | 21% (inactive) |
| Cc1ccccc1Nc1n[nH]c(Cc2ccccc2)n1 | 104% (inactive) |
| COc1cc(/C=N/NC(=O)Cn2c(-c3ccc(C)o3)nc3ccccc32)ccc1OCc1ccccc1 | 76.6% (inactive) |
| Cc1cn(C)cn1 | 112% (inactive) |
| O=C(CCl)n1nnnc1Cc1ccccc1 | 101% (inactive) |
| C/C(=N/NC(N)=S)c1ccc(Nc2nc(SCC(C)C)nc(-c3ccc(F)cc3)c2C#N)cc1 | -19.4% (active) |
| N#Cc1c(-c2ccccc2)nc(SCC(=O)N2CCOCC2)[nH]c1=O | 108% (inactive) |
| OC(CNC1CCCC1)Cn1c2ccccc2c2ccccc21 (stereo not given) | -21.2% (active) |
| CC(C)c1ccc(Nc2ccc3c(OCCCN4CCN(C)CC4)cccc3n2)cc1 | 66% (inactive) |
| CCC(=O)OC1=CN2C(=NC(c3ccc(N)cc3)=CC2c2cc(OC)c(OC)c(OC)c2)S1 (stereo not given) | 25.5% (inactive) |
| c1ccc2c(N3CCCCC3)ncnc2c1 | 75.9% (inactive) |
| C=CCN1C=CC(=O)[C@H](O[Si](C)(C)C(C)(C)C)[C@@H]1/C=C/c1ccccc1 | -72.9% [100 µM] (active) |
| CC(C)(C)c1ccc(C2CC(=O)C3=C(C2)Nc2ccccc2N(C(=O)c2ccccc2Cl)C3c2ccc(F)cc2)cc1 (stereo not given) | -20.1% (active) |
| N#Cc1c(-c2ccccc2)nc2c(c(-c3ccc(Cl)cc3)nn2-c2ccccc2)c1-c1ccc([N+](=O)[O-])cc1 | 104% (inactive) |
| O=C1N[C@@H]2NC(=[N+]3CCOCC3)N[C@@H]2N1 | 99.6% (inactive) |

| Compound | growth |
| --- | --- |
| Cc1ccc(-c2cc(O)c(-c3ccc(C)cc3C)cc2O)c(C)c1 | 46.5% (inactive) |
| CCCCCc1c(C)[nH]c(/C=C2\N=C(c3ccc[nH]3)C=C2Oc2ccc(Cl)cc2)c1C | -16.4% [100 µM] (active) |
| CCn1cnc(C[C@H](NC(=O)[C@@H](NC(=O)Nc2cc(C(F)(F)F)cc(C(F)(F)F)c2)C(C)C)C(=O)OC)c1 | -81.1% [100 µM] (active) |
| C=CCOc1ccc(/C(Cl)=N/N=C(\Cl)c2cc(OC)c(OC)c(OC)c2)cc1 | 23.3% (inactive) |
| O=C(O)C1C(c2ccccc2)c2ccccc2C(O)C1CO (stereo not given) | 117% (inactive) |
| Cc1nc(N/N=C/c2cn(-c3ccccc3)nc2-c2cc3ccccc3oc2=O)sc1N=Nc1ccccc1 | 89.7% (inactive) |
| O=C(O)c1ccc(-n2cc(/C=N/Nc3ccc(F)cc3)c(-c3cc4ccccc4oc3=O)n2)cc1 | 119% (inactive) |
| CC(=O)Nc1ccc([I+]c2ccc([N+](=O)[O-])cc2)cc1 | 41.7% (inactive) |
| O=C(Nc1cccc(-n2ccc3c(NC(=O)c4ccccc4)nccc32)c1)c1ccc(Cl)c(C(F)(F)F)c1 | -86.9% (active) and 85.1% (inactive) |
| O=C(CCCCCCSc1nc(-c2ccccc2)cc(-c2ccccc2)n1)NO | 43.2% (inactive) |
| O=C(CNC(=O)c1cccc2ccccc12)Nc1ccccc1Oc1cccc(O)c1 | -3.16% [5 µM] (active) |
| Cc1ccc(N2C(=O)CCC2=O)cc1 | 103% (inactive) |
| COc1cc(CNC(=O)c2ccsc2Nc2ccnc(C(F)(F)F)c2)ccc1O | 95.6% (inactive) |
| O=c1oc2ccc(Cl)cc2cc1-c1cs/c(=N/N=C\c2ccc(Cl)cc2)n1/N=C/c1ccc(Cl)cc1 | 114% (inactive) |
| N#CN1CC[C@H](C(=O)Nc2cc3cc(C(N)=O)ccc3cn2)C1 | -46.2% (active) |
| CCCCCCCCCCCCCCCCOc1ccc(C)cc1 | 106% (inactive) |
| O=Nc1ccc(NO)c2ccccc12 | 73.7% (inactive) |
| COc1ccc(-c2cc(NC(=O)Nc3ccc(O)cc3)no2)cc1 | 80.5% (inactive) |
| S=c1[nH]cccc1-c1nnc2n1Nc1nc3ccc(Cl)cc3cc1CS2 | 109% (inactive) |
| O=C1OC(=O)C2C1C1(Cl)C(Cl)=C(Cl)C2(Cl)C2C(=O)OC(=O)C21 (stereo not given) | 94.3% (inactive) |

— PubChem BioAssay (NCI)
